# PubChem BioAssay
# For part of these data: Potency and affinity values are given separately. Activity calls are given as the source filed them. Unless noted, no rule for the calls is given here.
# How the values were obtained:
# [1] = chitosan synthesis blockers in C. neoformans – flow cytometry, Cibacron Brilliant Red staining (AID 1347148); conditions: Cryptococcus neoformans chitosan, stronger effect = lower value; at 10 µM unless noted;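 also: compound exposure lasted three days at 37 degrees C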
# [2] = compounds altering HSF1 focus formation in cells – imaging, Selleck Cancer Library (AID 1347162; in the data active = plate-normalised HSF1 focus index below about 0.46); conditions: human cells, HSF1 nuclear foci imaging, at 10 µM; SSMD: measured here: HSF1 foci SSMD mean; cell count: measured here: cell number; plate-normalised HSF1 focus index: stronger effect = lower value
# [3] = compounds altering viability of human ES cells (AID 493140); conditions: human embryonic stem cell survival screen; stronger effect = higher value;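 also: cells exposed to compounds for four days before counting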
# [4] = blockers of polyQ-driven CASP3 activation – cell-based (AID 1583); conditions: polyglutamine-induced caspase-3 activation, cell assay; stronger effect = higher value;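 tested at 10 µM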
# [5] = yeast 75Q aggregation reduction – 75Q-TubU reporter (AID 1593); conditions: Yeast 75Q polyglutamine aggregation reporter
# [6] = restoration of touch response, mutant HTT neurons – whole organism, C. elegans mechanosensory neurons, N-terminal huntingtin (AID 1599); conditions: C. elegans polyQ-huntingtin mechanosensory neurons, stronger effect = higher value
# [7] = blockers of cytochrome c efflux from mitochondria – biochemical, purified mitochondria (AID 1603); conditions: stronger effect = lower value;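 also: mouse liver mitochondria challenged with calcium chloride; signal normalized to the plate average as 100%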
# [8] = polyglutamine aggregate formation blockers (AID 1604); conditions: polyglutamine-induced protein aggregation inhibition assay; stronger effect = higher value; tested at 2.5 µM
# [9] = glutamate transport activators, MN-1 cells, MN-1 cell line (AID 1612); conditions: MN-1 motor neuron cells, stronger effect = higher value;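 also: tested at 1 µM final; 0% = mean of DMSO vehicle wells on each plate; positive means more glutamate uptake than control and negative means less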
# [10] = 75Q-TubH aggregate inhibition, S. cerevisiae, yeast (AID 1616); conditions: S. cerevisiae 75Q-TubH polyglutamine aggregation suppression; stronger effect = higher value
# [11] = blockers of cellular phospholipid synthesis – cell-based, LOPAC library, screen 4, primary screen (AID 1347384); conditions: animal cells, phospholipid biosynthesis inhibition screen; at 10 µM
smiles,measurement,setting,value
COC(=O)[C@H]1[C@@H]2C[C@@H]3c4[nH]c5ccccc5c4CCN3C[C@H]2CC[C@H]1O,fold fluorescence,[1],3.91 [at 141.1 µM] (inactive)
O=C(O)CNC(=O)[C@H](CS)Cc1ccccc1,fold fluorescence,[1],3.85 [at 197.4 µM] (inactive)
C=C1/C(=C\C=C2/CCC[C@]3(C)[C@@H]2CC[C@H]3[C@@H](C)CCCC(C)(C)O)C[C@H](O)C[C@H]1O,fold fluorescence,[1],7.1 (inactive)
NC(=NCCC[C@H](N)C(=O)O)N[N+](=O)O,SSMD,[2],2.98
same,cell count,[2],7230
same,plate-normalised HSF1 focus index,[2],1.18 (inactive)
C=C1CC[C@@H](O)C/C1=C/C=C1\CCC[C@]2(C)[C@@H]1CC[C@H]2[C@@H](C)CCCC(C)(C)O,fold fluorescence,[1],5.68 (inactive)
CC(=O)[C@@H]1[C@@H](C#N)C[C@@H]2[C@H]3CC=C4C[C@H](O)CC[C@@]4(C)[C@@H]3CC[C@]21C,fold fluorescence,[1],3.64 [at 146.4 µM] (inactive)
O=C(O)CCC/C=C\C[C@@H]1C(=O)C[C@H](O)[C@H]1/C=C/[C@H](O)CCc1ccccc1,fold fluorescence,[1],4.52 (inactive)
CCCCC[C@@H](O)/C=C/[C@H]1[C@H](C/C=C\CCCC(=O)O)[C@@H](O)C[C@@H]1O,fold fluorescence,[1],4.53 (inactive)
C[C@H](N)C1CCC(C(=O)Nc2ccncc2)CC1 (some centres not stated),fold fluorescence,[1],2.94 [at 202.1 µM] (inactive)
COc1c/c(=C2/C=c3ccccc3=N2)[nH]/c1=C\c1[nH]c(C)cc1C,SSMD,[2],-6.15
same,cell count,[2],7490
same,plate-normalised HSF1 focus index,[2],0.614 (inactive)
CN(CCc1ccc(Cl)c(Cl)c1)C[C@H](O)COc1ccc(NS(C)(=O)=O)cc1,fold fluorescence,[1],3.81 [at 111.8 µM] (inactive)
CCCCC/C=C\C[C@H](O)/C=C/C=C/C=C\[C@H](O)CCCC(=O)O,fold fluorescence,[1],3.97 [at 1 µM] (inactive)
COc1cc2c3cc1Oc1c(OC)c(OC)cc4c1[C@H](Cc1ccc(OC(=O)c5ccc([N+](=O)[O-])cc5)c(c1)Oc1ccc(cc1)C[C@H]3N(C)CC2)N(C)CC4,fold fluorescence,[1],5.83 [at 66 µM] (inactive)
C[C@@H](COc1ccccc1)N(CCCl)Cc1ccccc1,fold fluorescence,[1],6.47 [at 164.6 µM] (inactive)
CCOC(=O)C1=C(C)NC(=S)N[C@H]1c1cccc(O)c1,fold fluorescence,[1],3.63 [at 171 µM] (inactive)
CO[C@H]1/C=C\C=C(/C)C(=O)NC2=CC(=O)C(NCCN(C)C)=C(C[C@@H](C)C[C@H](OC)[C@H](O)[C@@H](C)/C=C(\C)[C@@H]1OC(N)=O)C2=O,SSMD,[2],3.16
same,cell count,[2],7300
same,plate-normalised HSF1 focus index,[2],1.12 (inactive)
C=C1/C(=C/C=C2\CCC[C@]3(C)[C@@H]([C@H](C)/C=C/[C@@H](C)C(C)C)CC[C@@H]23)C[C@@H](O)C[C@@H]1O,SSMD,[2],1.3
same,cell count,[2],6600
same,plate-normalised HSF1 focus index,[2],1.07 (inactive)
CCCCCCCCCCCCCCCC(=O)OC[C@@H](COP(=O)(O)O)OC(=O)CCCCCCCCCCCCCCC,fold fluorescence,[1],3.86 (inactive)
CCCCC[C@@H](O)/C=C/[C@H]1[C@H](CCCCCCC(=O)O)[C@H](O)C[C@@H]1O,fold fluorescence,[1],3.58 (inactive)
O=C(O)CCC/C=C\C[C@H]1[C@H](/C=C/[C@H](O)COc2cccc(C(F)(F)F)c2)[C@@H](O)C[C@H]1O,fold fluorescence,[1],4.62 (inactive)
C=CC[C@H]1/C=C(\C)C[C@@H](C)C[C@@H](OC)[C@@H]2O[C@](O)(C(=O)C(=O)N3CCCC[C@@H]3C(=O)O[C@@H](/C(C)=C/[C@H]3CC[C@H](O)[C@@H](OC)C3)[C@@H](C)[C@H](O)CC1=O)[C@@H](C)C[C@H]2OC,fold fluorescence,[1],13.5 [at 62.2 µM] (inactive)
CCCCCCCCCCCCCCC[C@H](O)[C@@H](CO)NC(=O)CCCCCCC,fold fluorescence,[1],6.03 (inactive)
Nc1ncnc2c1c(I)cn2C1OC(CO)C(O)C1O (configuration not stated),survival,[3],7.5 (inactive)
same,fold fluorescence,[1],3.83 [at 127.5 µM] (inactive)
C[C@H]1CNCCN1S(=O)(=O)c1cccc2cnccc12,fold fluorescence,[1],3.94 [at 171.6 µM] (inactive)
C=C1C(=O)O[C@@H]2C3OC3(C)CC/C=C(\C)CC[C@@H]12 (some centres not stated),inhibition,[4],14.3%
same,score,[5],0.94
same,rescue above control,[6],8.2
same,cytochrome c release ratio,[7],0.54
same,inhibition of aggregation,[8],93.6%
same,glutamate uptake change,[9],-11%
same,aggregation suppression score,[10],0.572
same,fold fluorescence,[1],11.6 [at 201.4 µM] (inactive)
O=C(Nc1ncc([N+](=O)[O-])s1)c1ccc([N+](=O)[O-])c(Cl)c1,SSMD,[2],2.47
same,cell count,[2],7090
same,plate-normalised HSF1 focus index,[2],1.15 (inactive)
CN(C)C[C@H](O)Cn1c2ccc(Br)cc2c2cc(Br)ccc21,fold fluorescence,[1],6.53 [at 117.3 µM] (inactive)
O=CN(O)CCCP(=O)(O)O,outcome,[11],inactive
O=C(O)C1=CS[C@@H]2/C(=C\c3cnc4n3CCOC4)C(=O)N12,outcome,[11],inactive
COCCNC(=O)COc1ccc(OCCNC[C@H](O)COc2ccccc2)cc1,outcome,[11],inactive
COC(=O)[C@H](CCCN=C(N)N)NS(=O)(=O)c1ccc(C)cc1,SSMD,[2],1.44
same,cell count,[2],7120
same,plate-normalised HSF1 focus index,[2],1.08 (inactive)
O=C(Nc1cc(C(F)(F)F)cc(C(F)(F)F)c1)Nc1c(Br)cc(Br)cc1-c1nn[nH]n1,outcome,[11],inactive
O=C(/C=C/c1ccc(O)cc1)CC(=O)/C=C/c1ccc(O)cc1,outcome,[11],inactive
COc1cc(C(=O)NC(=S)Nc2cccc(NC(=O)c3ccccc3)c2)cc(OC)c1OC,SSMD,[2],4.07
same,cell count,[2],6830
same,plate-normalised HSF1 focus index,[2],1.24 (inactive)
N=c1ccn2c(n1)OC1C(O)[C@@H](CO)O[C@H]12 (some centres not stated),outcome,[11],inactive
